# Compounds with a hit are over-represented: about 18% of the library has one in this group of screens.
# IL-1B inflam inh: blocks inflammasome-driven IL-1 beta release; 4.7% of 360,000 active; activity change, % at 57.5 µM; THP-1 LPS/ATP IL-1B secretion, AlphaLISA, 16 h; active compounds read low; in the data active means activity change below about -50%; inconclusive means mostly about -30% to -49%; further: on the % scale 0 is the no-effect control and ±100 the full control effect
#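 Secreted IL-1B measured by AlphaLISA bead assay after 16 h compound exposure of THP-1 cells; compounds (final up to 57.5 uM) added 1 h before LPS (250 ng/mL) and ATP (1.25 mM) stimulation; lower signal means less secretion.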
# TGFb SMAD3 inh: TGF-b pathway inhibition | 1.2% of 410,000 active | Potency, µM (highest dose often 46.1 µM), for inactives: at the highest dose activity, negative = inhibition, hits mostly inhibitors | HepG2 CAGA-GFP TGF-b/SMAD3 reporter, GFP fluorescence, 18 h; TGF-beta stimulated, 500 pg/mL final; further: potency means the concentration at half of the fitted maximal effect; on the % scale 0 is the no-effect control and ±100 the full control effect; nearly all actives have a fitted effect of over 65% in size
#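 TGF-beta reporter screen: HEPG2 CAGA-GFP, 1% FBS, 500 pg/mL TGF-beta final, 18 h; per-cell GFP summed per well; curves fitted and categorized by class.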
# DT40 TDP1 no CPT: qHTS for Inhibitors of human tyrosyl-DNA phosphodiesterase 1 (TDP1): qHTS in cells in absence of CPT; DT40 Tdp1-/- hTDP1 cells, no CPT, ATP luminescence, 48 h; 15% of 420,000 active; Potency, µM (highest dose often 46.2 µM), inactives show at the highest dose activity change, negative = growth inhibition, hits mostly inhibitors; AID 686978, 2013; further: potency means the concentration at half of the fitted maximal effect; on the % scale 0 is the no-effect control and ±100 the full control effect; nearly all actives have a fitted effect of over 55% in size
#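 A cellular qHTS used chicken DT40 cells lacking endogenous Tdp1 but carrying stably transfected human TDP1. Compounds were applied without camptothecin, and cell growth kinetics were judged by ATP-dependent luminescence after ≥48 hr.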
# TDP1 cell CPT: growth inhibition of DT40 Tdp1-/-;hTDP1 cells with camptothecin (screen for TDP1 inhibitors) | Potency, µM (highest dose often 46.2 µM), inactives show at the highest dose activity change, negative = growth inhibition, usual class: inhibitors | 12% of 420,000 active | AID 686979 | chicken DT40 Tdp1-/-;hTDP1 cells + 20 nM CPT, ATP luminescence, 48 h; further: potency means the concentration at half of the fitted maximal effect; on the % scale 0 is the no-effect control and ±100 the full control effect; nearly all actives have a fitted effect of over 55% in size
#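 Chicken DT40 Tdp1-/- cells complemented with human TDP1, 400 cells/well, exposed to compounds plus 20 nM camptothecin for at least 48 h at 37 C; viability read as ATP content by CellTiter-Glo luminescence.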
# HepG2 viability: counter-screen for TGF-b inhibitors: cytotoxicity in HepG2 cells; HepG2 CAGA-GFP viability, ATP luminescence, 18 h; Potency, µM (highest dose often 46.1 µM), for inactives: at the highest dose activity change, negative = cytotoxicity, hits mostly cytotoxic; 0.76% of 410,000 active; AID 588856; further: potency means the concentration at half of the fitted maximal effect
#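 HepG2 CAGA-GFP cells (1000/well, DMEM with 1% FBS) received compound, then TGF-beta at 500 pg/mL final, and were incubated 18 hours at 37 degrees C. Viability was read by CellTiter-Glo luminescence. Media-only wells were set as complete cell-killing and DMSO as no toxicity.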
# TDP1 inh: inhibitors of human tyrosyl-DNA phosphodiesterase TDP1; Potency, µM (top dose mostly 130 µM), for the others: at the highest dose activity change, negative = inhibition, most hits filed as inhibitors; recombinant TDP1, AlphaScreen DNA substrate cleavage; 0.28% of 350,000 active; further: potency means the concentration at half of the fitted maximal effect; on the % scale 0 is the no-effect control and ±100 the full control effect; nearly all actives have a fitted effect of over 40% in size
# Target sequence (Q9NUW8 whole entry, looked up): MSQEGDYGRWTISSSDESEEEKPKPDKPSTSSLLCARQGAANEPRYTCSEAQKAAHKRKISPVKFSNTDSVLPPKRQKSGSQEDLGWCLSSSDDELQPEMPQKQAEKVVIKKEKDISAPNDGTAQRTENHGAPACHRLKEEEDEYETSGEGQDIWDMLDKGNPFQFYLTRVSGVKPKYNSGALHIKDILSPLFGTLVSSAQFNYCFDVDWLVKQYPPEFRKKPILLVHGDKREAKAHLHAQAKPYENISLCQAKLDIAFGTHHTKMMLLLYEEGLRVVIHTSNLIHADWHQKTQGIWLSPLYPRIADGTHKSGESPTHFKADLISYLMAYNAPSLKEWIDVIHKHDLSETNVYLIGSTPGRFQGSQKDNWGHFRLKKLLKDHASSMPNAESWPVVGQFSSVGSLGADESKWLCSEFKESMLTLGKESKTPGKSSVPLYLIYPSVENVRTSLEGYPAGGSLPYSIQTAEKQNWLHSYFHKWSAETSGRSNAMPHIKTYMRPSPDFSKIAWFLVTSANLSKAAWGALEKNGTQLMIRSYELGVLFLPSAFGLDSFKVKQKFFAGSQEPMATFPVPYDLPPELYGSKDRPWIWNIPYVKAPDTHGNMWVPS
#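 Enzyme-compound mixtures sat 15 min at room temperature, followed by a 5 min reaction with 15 nM final substrate and 10 min with AlphaScreen beads. Recombinant human Tdp1 was used at 1 nM final.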
# * = called active by the depositor; ? = inconclusive; / = not tested or not shown; [ ] = remark or other dose. Unless noted, the call rests on the fitted dose curve; in most records, active means well fitted curve in the direction sought with a large enough effect; inconclusive means small, poorly fitted or top-dose-only effect, or another doubt; inactive means no such curve, though single readings can be large; an effect the other way counts as inactive or inconclusive.
SMILES,IL-1B inflam inh,TGFb SMAD3 inh,DT40 TDP1 no CPT,TDP1 cell CPT,HepG2 viability,TDP1 inh
COc1ccc2c(c1)CC(C(=O)NCCCN1CCN(c3cccc(Cl)c3)CC1)CO2 (stereo not given),/,?,18µM*,18µM*,-31%,7%
CSCCC(NC(=O)COc1ccccc1)C(=O)OCC(=O)c1ccccc1 (stereo not given),-17,-15%,-27%,1%,2%,/
N#C/C(=C\c1ccccc1)C(=O)NCc1ccc(F)cc1,-98*,-17%,?,?,-26%,-10%
O=C(NCc1ccccn1)c1cccc(S(=O)(=O)Nc2ccccc2Cl)c1,6,-12%,17%,-7%,-17%,2%
Cc1ccc2nsnc2c1NC(=O)COc1ccccc1F,-14,-4%,-3%,14%,6%,2%
Cc1ccc2cc3c(NC(=O)c4cccnc4)nn(C)c3nc2c1,-10,-12%,13µM*,-25%,11%,-3%
O=C(Nc1cccc(NC(=O)c2cccc(Cl)c2)c1)c1cccnc1,-5,0%,?,?,5%,/
CCN1C(=O)N[C@@H](c2ccco2)C(C(=O)OC)=C1C,18,-7%,-13%,-6%,-20%,11%[12.3 µM]
COc1ccccc1NC(=O)c1cnc(SCC(=O)NCCc2ccccc2)n(C)c1=O,10,23%,10µM*,16µM*,-6%,0%
COc1ccc(S(=O)(=O)N2CCCCCC2)cc1C(=O)N1CCN(c2ccc(F)cc2)CC1,?,-20%,21µM*,?,-10%,/
COCCCNC(=O)c1cn(-c2cccc(OC)c2)c(=O)c2ccccc12,-4,2%,2%,-2%,0%,/
CCOC(=O)C1(CCCc2ccccc2)CCN(C(=O)CCc2cnn(C)c2)CC1,0,-10%,?,?,0%,0%
COCCNc1ncnc2ccc(-c3c(C)noc3C)cc12,/,/,?,12µM*,/,/
COc1ccc(-c2cc(C)no2)cc1S(=O)(=O)N1CCN(c2ccccn2)CC1,-77*,-21%,21µM*,?,-13%,3%
COC(=O)[C@@]1(Cc2ccc(F)cc2)[C@H]2c3cc(C(=O)N(C)C)n(Cc4ccc(S(C)(=O)=O)cc4)c3C[C@H]2CN1C(=O)c1ccccc1,0,/,?,21µM*,/,0%
Cn1c(/C=C/c2cccc([N+](=O)[O-])c2)c([N+](=O)[O-])c(=O)n(C)c1=O,-107*,-37%,15µM*,?,-6%,/
Cc1cccc(NC(=O)c2ccc3nc(CCc4ccccc4)oc3c2)c1C,/,-1%,?,18µM*,4%,-4%
CC(=O)N/C(=C\c1ccccc1)C(=O)OCC(=O)N(C)C1CCS(=O)(=O)C1 (stereo not given),-1,0%,4%,10%,-2%,1%
COc1ccc([C@@H]2Sc3cc(OC)ccc3N(CCN(C(C)C)C(C)C)C(=O)[C@H]2OC(C)=O)cc1,-6,23%,?,21µM*,-23%,-1%[56.1 µM]
COc1ccccc1C(=O)Nc1cccc(C(=O)OCc2cc(=O)n3c4c(sc3n2)CCCC4)c1,/,-19%,?,?,-19%,4%
Cc1ccc(C(=O)c2oc3ccccc3c2NC(=O)COc2ccc(C(C)C)cc2)cc1,/,1%,?,-22%,-13%,3%
CN(C)c1ccc(-c2cc[nH]c(=O)c2N)cc1,/,/,/,/,/,9%
CC12CC(NC(=O)N1c1cccc(C(=O)NCc3ccc4c(c3)OCO4)c1)c1cc(Cl)ccc1O2 (stereo not given),?,-21%,18µM*,18µM*,-19%,5%

# Screening data from PubChem BioAssay.
